Rows were chosen to be rich in hits. Some 13% of all compounds tested hit in one or more screens of this group.
Marburg entry inh: Marburg virus entry inhibition; Marburg virus pseudotyped entry inhibition, cell reporter; Potency, µM (series often up to 37.8 µM), for inactives: top-dose activity change, negative = inhibition, usual class: inhibitors; 300,000 tested, 1.8% active; calls by dose curve; tested in HEK293 cells; also: potency is read from the fitted curve at half-maximal effect; % is scaled to controls: 0 for no effect and ±100 for the full control effect
CHX counter: counter-screen hit for Shiga toxin inhibitors, cycloheximide | cell reporter, cycloheximide protein synthesis inhibition counterscreen | max response, % | 300,000 tested, 12% active | AID 2314; in the data active = max response mostly above about 13%, no sharp cut-off; inactive = mostly below about 14%; also: read at 38.3 µM for the half of the compounds with a filed dose; 0% is about no effect
Lassa entry inh: Lassa virus entry inhibition; Potency, µM (titrated, usually from 37.9 µM), for inactives: top-dose activity change, negative = inhibition, usual class: inhibitors; 300,000 tested, 1.2% active; AID 540256; Lassa virus pseudotype entry inhibition, cell reporter; calls by dose curve; tested in HEK293 cells; also: potency is read from the fitted curve at half-maximal effect; % is scaled to controls: 0 for no effect and ±100 for the full control effect; nearly all actives have a fitted effect of over 50% in size
FMDV antiviral: foot and mouth disease virus antiviral activity; 410,000 tested, 1.2% active; FMDV antiviral cell-based qHTS; Potency, µM (highest dose often 57.9 µM), for the others: at the highest dose activity change, negative = inhibition, most hits filed as inhibitors; calls by dose curve; tested in HEK293T cells; also: read-out not given here; potency is read from the fitted curve at half-maximal effect; % is scaled to controls: 0 for no effect and ±100 for the full control effect; nearly all actives have a fitted effect of over 45% in size
Shiga toxin inh: Shiga toxin inhibition | inhibition, % at 38.7 µM | AID 2315 | Vero cells, Shiga toxin protein synthesis inhibition reporter | 290,000 tested, 9.2% active; in the data active = inhibition mostly above about 28%, no sharp cut-off; inactive = mostly below about 43%; also: 0% is about no effect
HCV inhibitor: inhibitors of hepatitis C virus infection; Huh7.5.1 HCVcc-Cre infection, luciferase reporter, 44 h; 340,000 tested, 3.4% active; AID 651820; Potency, µM (titrated, usually from 41.8 µM), without a hit: at the highest dose activity change, negative = inhibition, actives largely listed as inhibitors; active = well fitted inhibition curve with a large enough effect; inconclusive = small, poorly fitted or top-dose-only effect, or another doubt; inactive = no such curve, though single readings can be large or run the other way; also: potency is read from the fitted curve at half-maximal effect; % is scaled to controls: 0 for no effect and ±100 for the full control effect
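Reporter virus HCVcc-Cre (~0.5 moi) infects cells exposed to compound; seeding density 1,000 cells/well with 4 h settling beforehand. Luminescence, 15 sec read, taken 44 h post-infection following a 15 min RT substrate incubation.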
The depositor's hits bear a star; ? = inconclusive; · = no result shown; [ ] = remark or other dose.

SMILES	Marburg entry inh	CHX counter	Lassa entry inh	FMDV antiviral	Shiga toxin inh	HCV inhibitor
Cc1ccsc1/C=N/Nc1ncc(Cl)cc1Cl	-23.7%	31.6*	?	-38.3%	119.1*	12.6µM*
CC(=O)Nc1ccc(SCC(=O)c2cc(C)n(C)c2C)cc1	2.8%	10.4	?	33.8%	29.4	3.3%
COc1ccc(OC)c(CCNC(=O)Cn2cccc2C(=O)c2ccccc2C)c1	?	4.2	-6.1%	-11.1%	-12.4	-26.9%
CC(OC(=O)c1ccc(NC(N)=O)cc1)C(=O)Nc1ccc2c(c1)OCCO2 (stereo not drawn)	8.1%[46.1 µM]	·	3.9%[46.1 µM]	-13.6%	·	-12.4%
COc1ccccc1-c1n[nH]c(=S)n1-c1ccccc1	-15.7%[46.1 µM]	19.7*	0.7%	29.6%	14.5	8.6%
Cc1ccc(O)c(-c2cc(-c3cccc(F)c3)n[nH]2)c1	?	24.2*	?	35.9%	59.9	10µM*
COc1ccc(S(=O)(=O)NCc2ccc(C(=O)NCc3cccnc3)cc2)cc1	·	11.3	·	·	-14.2	·
COC(=O)C1=C(c2cccc(OCc3ccccc3)c2)C[C@@H]2CC[C@H]1N2C(=O)NCc1ccc(N(C)C)cc1	·	·	·	-12.6%	·	12.6µM*
CCN(CC)c1ccc(C(=C2C=CC(=[N+](CC)Cc3cccc(S(=O)(=O)[O-])c3)C=C2)c2ccc(N(CC)Cc3cccc(S(=O)(=O)O)c3)cc2)cc1	·	-4.3	·	·	-12.3	·
CCN(CCNC(=O)c1cccc(N2CCCC2=O)c1)c1ccccc1	-2.0%[46.1 µM]	2.1	2.3%	0.4%	13.9	?
N/C(=N\OC(=O)c1cccc(Br)c1)c1ccccn1	·	65.8*	·	-51.8%	35.9*	13.6%
COCCSc1nnc(NC(=O)C(C)(C)C)s1	-0.9%	59.5*	?	51.7%	110.7*	14.4%
Cc1cc(=O)c2ccccc2n1CC(=O)NCc1ccccc1	10.3µM*	-3.5	?	?	-2.3	?
COC(=O)c1coc(-c2ccc(OC)cc2)c1C(=O)OC	?	43.4*	3.0%	21.9%	70.5	?
C=CCn1c(C)csc1=Nc1ccc(C(C)=O)cc1	-11.9%[46.1 µM]	33.5*	-18.2%	42.6%	111.0*	17.3%
CCOc1ccc(OCC(=O)OCC(=O)Nc2ccc3[nH]c(=O)[nH]c3c2)cc1	0.1%	·	6.6%	-18.0%	·	5.8%
CC(C)Oc1cccc(C(=O)C2CCCN(C(=O)CCc3cnn(C)c3)C2)c1 (stereo not drawn)	-26.6%	51.6*	-25.7%	6.0%	65.8*	·
CCOc1ccc(C(=O)C2CCN(CC(=O)Nc3ccccc3N3CCOCC3)CC2)cc1	?	-0.3	18.3µM*	-22.5%	-15.4	?
CCOc1ccc(CNC(=O)CCS(=O)(=O)Cc2ccc(C)cc2)cc1OC	3.1%	12.1	2.3%	-17.3%	47.0	-25.4%
O=C1c2ccccc2S(=O)(=O)N1CC(O)COc1ccc(Cl)cc1 (stereo not drawn)	?	9.3	6.9%	0.0%	37.7	12.7%
COc1cccc(C(=O)Nc2nnc(C(C)C)s2)c1	?	27.3*	?	-35.4%	46.7*	-25.9%
O=C(/C=C/c1ccccc1[N+](=O)[O-])c1ccc(F)cc1	7.2%	13.7	16.4%	-9.2%	29.3	-13.2%
CCC(=O)Nc1nnc(/C=C/c2ccccc2)s1	·	44.2*	·	8.6%	49.4*	-1.8%
Cc1c(C(=O)NCc2ccccc2C(F)(F)F)sc(=O)n1Cc1cccc(C(F)(F)F)c1	·	·	·	-16.0%	·	·
O=C(NCc1ccc(F)cc1)c1cc2n(n1)C(C(F)(F)F)CC(C1CC1)N2 (stereo not drawn)	·	-4.9	·	?	29.0	-7.5%
SMILES	Marburg entry inh	CHX counter	Lassa entry inh	FMDV antiviral	Shiga toxin inh	HCV inhibitor
c1ccc(OCCOCCSc2ncccn2)cc1	0.6%	20.3*	-5.8%	29.9%	44.7	23.5%
COc1ccc(-n2ncc(Cl)c(Cl)c2=O)cc1	?	1.5	?	8.91µM*	32.4	3.55µM*
Cc1ccc(/C=N/N2CCCCC2)o1	?	38.5*	7.5%	47.6%	56.1*	19.1%
CC(=O)NCCC(=O)Nc1cc(S(=O)(=O)Nc2ccc(Cl)cc2)ccc1N1CCCC1	-22.7%[46.1 µM]	-0.8	-7.5%[46.1 µM]	-1.1%	-14.0	10.3%
Oc1ccc(C[C@@H](CN2CCC[C@@H]2CN2C(=S)NC[C@@H]2Cc2ccccc2)N2C[C@H](Cc3ccccc3)N(CCc3ccccc3)C2=S)cc1	·	·	·	-0.5%	·	·
O=c1c2[nH]c3cccc(Cl)c3c2ncn1CCN1CCCCC1	-9.2%	-0.6	3.4%	-7.3%	-5.8	16.1%
CC1CCc2onc(C(=O)O)c2C1 (stereo not drawn)	-13.5%[46.1 µM]	1.6	1.9%[46.1 µM]	1.4%	-8.7	5.0%

Screening data deposited in PubChem BioAssay by National Center for Advancing Translational Sciences (NCATS).
